LMNA splice mod: LMNA splicing modulation. HeLa LMNA splicing GFP/RFP minigene ratio, 48 h. Potency, µM (titrated, usually from 46.1 µM), for the others: top-dose ratio change, negative = inhibition, usual class: inhibitors. hit rate 0.01% among 200,000. AID 1487; active means well fitted inhibition curve with a large enough effect in the signal ratio, with a control signal flat, not every such curve was filed as active; inconclusive means small, poorly fitted or top-dose-only effect, or effect the other way, or a change in a side signal; the % refers to the signal ratio; further: potency means the concentration at half of the fitted maximal effect; on the % scale 0 is the no-effect control and ±100 the full control effect
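S3 HeLa cells stably expressing lamin A-EGFP splicing minigene plus DsRed2, 600 cells/well, 48 h compound exposure at 37C. Laser-scanning cytometry; analysed as GFP (500-530 nm)/RFP (575-640 nm) total intensity ratio; 0.5% DMSO vehicle.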
HttQ103 aggreg: mutant huntingtin aggregation inhibition. Potency, µM (titrated, usually from 46.1 µM), without a hit: at the highest dose activity change, negative = inhibition, actives largely listed as inhibitors. hit rate 1.1% among 220,000. AID 1688. PC12 HttQ103-GFP aggregates, Acumen cytometry, 40 h; further: potency means the concentration at half of the fitted maximal effect; on the % scale 0 is the no-effect control and ±100 the full control effect; nearly all actives have a fitted effect of over 60% in size
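Multiplexed with ATP-based cell death, this channel scores GFP aggregates in PC12 cells expressing inducible HTTex1-Q103-GFP. Induction used 100 nM tebufenozide; compounds were tested in concentration series.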
IMPase Li inh: IMPase inhibition in cells with lithium potentiation; CHO-M1 cells, IP1 TR-FRET (IP-One), carbachol + lithium; Potency, µM (highest dose often 59.4 µM), for the others: top-dose activity, negative = IMPase inhibition, actives largely listed as inhibitors; hit rate 0.35% among 210,000; AID 1457;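 further: IP1 builds up when IMPase is blocked and the TR-FRET signal falls; potency means the concentration at half of the fitted maximal effect; plate controls were basal vehicle for no effect and high inhibitor control for full effect; nearly all actives have a fitted effect of over 50% in size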
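Readout is a homogeneous TR-FRET IP1 immunoassay (Ex 320, Em 665 and 620), where raised cytosolic IP1 lowers signal. Cells were CHO-M1 treated 30 min at 37C with test compounds plus a little lithium; AC50 values came from Hill-equation fitting.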
HTT ATP protect: cytoprotection in Huntington HTT-Q103 PC12 cell model; hit rate 0.14% among 230,000; PC12 HTT-Q103 induced, cytoprotection, ATP luminescence, 40 h; Potency, µM (titrated, usually from 56.4 µM), for inactives: cytoprotection (ATP increase), most hits filed as activators; further: potency means the concentration at half of the fitted maximal effect; % of control where 0% means no effect; nearly all actives have a fitted effect of over 45% in size
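PC12 cells with ecdysone-inducible HTT exon 1 Q103-GFP, induced with 100 nM tebufenozide and co-treated with library compounds in a dose series (1536-well, 1500 cells/well). Cytoprotection read as ATP content by ATPlite luminescence.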
IMPase cell inh: IMPase inhibition in cells. 120,000 tested, under 10 active. AID 901. CHO-M1 cells, IP1 accumulation, HTRF TR-FRET ratio. inhibition (IP1 accumulation), % at 46.1 µM. P97697; active means well fitted curve in the direction sought with a large enough effect in the signal ratio, not every such curve was filed as active; inconclusive means small, poorly fitted or top-dose-only effect, or a change in a side signal; inactive means no such curve, though single readings can be large or run the other way; the % refers to the signal ratio;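 further: cells stimulated with carbachol in lithium chloride buffer; plate controls were DMSO basal wells for no effect and reference inhibitor wells for full effect; higher means more IMPase inhibition seen as more IP1 and lower FRET ratio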
Target sequence (P97697 whole entry, looked up): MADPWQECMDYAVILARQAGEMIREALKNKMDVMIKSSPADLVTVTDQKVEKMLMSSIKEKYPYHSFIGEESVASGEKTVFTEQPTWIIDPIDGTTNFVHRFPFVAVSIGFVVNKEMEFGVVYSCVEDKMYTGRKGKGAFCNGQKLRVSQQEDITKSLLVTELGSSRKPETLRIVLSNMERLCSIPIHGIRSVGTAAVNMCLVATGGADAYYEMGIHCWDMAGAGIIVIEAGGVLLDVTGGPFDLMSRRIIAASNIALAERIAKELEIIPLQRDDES
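Elevated IP1 in lysates lowers TR-FRET signal (665/620 ratio and 620 channel reported). Cells were CHO-M1, given carbachol (50 uM as added) plus 50mM LiCl, pH 7.4, 30 min, 37C; compounds titrated up to 46 uM; AC50 by Hill equation.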
NPSR antag: neuropeptide S receptor (human) antagonism, cAMP | Q6W5P4 | CHO-NPSR cells, cAMP TR-FRET, antagonist mode | Potency, µM (series often up to 38.3 µM), inactives show at the top dose activity change, negative = inhibition, hits mostly inhibitors | hit rate 1% among 220,000 | AID 1461; further: potency means the concentration at half of the fitted maximal effect; on the % scale 0 is the no-effect control and ±100 the full control effect; nearly all actives have a fitted effect of over 50% in size
Target sequence (Q6W5P4 whole entry, looked up): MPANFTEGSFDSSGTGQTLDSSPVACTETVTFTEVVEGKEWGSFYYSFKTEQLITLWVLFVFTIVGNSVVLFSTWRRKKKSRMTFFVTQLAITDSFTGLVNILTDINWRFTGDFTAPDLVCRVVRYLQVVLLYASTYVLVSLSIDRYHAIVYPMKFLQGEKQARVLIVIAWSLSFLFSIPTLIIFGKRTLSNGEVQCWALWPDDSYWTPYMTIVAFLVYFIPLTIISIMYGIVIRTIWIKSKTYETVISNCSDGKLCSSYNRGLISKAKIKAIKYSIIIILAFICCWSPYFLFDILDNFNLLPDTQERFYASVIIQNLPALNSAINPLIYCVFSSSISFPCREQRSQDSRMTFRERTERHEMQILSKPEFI
* hit, by the source's call; ? = inconclusive; . = not tested or not shown; ! = not confirmed by another sample; [ ] = remark or other dose. Shown are actives, neighbours in structure and some others; about 1.6% of the full set was active somewhere. Unless noted, the call rests on the fitted dose curve; in most records, active means well fitted curve in the direction sought with a large enough effect; inconclusive means small, poorly fitted or top-dose-only effect, or another doubt; inactive means no such curve, though single readings can be large; an effect the other way counts as inactive or inconclusive.

SMILES	LMNA splice mod	HttQ103 aggreg	IMPase Li inh	HTT ATP protect	IMPase cell inh	NPSR antag
COC(=O)c1sc(NC(=S)NC(=O)c2ccccc2F)nc1C	.	-18%	?	-96%	.	13µM*
CCC1(C)Cc2c(sc3nc(SC)n(Cc4ccccc4)c(=O)c23)CO1 (stereo not given)	-2%	?	9%[38.3 µM]	-7%	-3	?
CCOCCc1nn2c(=O)cc(COC(=O)c3ccc(NC(=O)C(C)(C)C)cc3)nc2s1	3%[46 µM]	.	.	.	.	.
CN(C)CCCN(C(=O)c1ccc(S(=O)(=O)N(C)C)cc1)c1nc2cc3c(cc2s1)OCO3	-10%[46 µM]	23%	17%	-4%	.	-25%
COc1ccc(-c2n[nH]c(C(F)(F)F)c2-c2cc3ccccc3o2)c(O)c1	?	3.5µM*	.	12%[10 µM]	0	-4%[46.1 µM]
CCc1nnc(NC(=O)CSc2nc3c(cc2C#N)CCCC3)s1	4%	-14%	?	-19%	?	?
Cc1cc(C)c2c(SCc3ccc(Cl)cc3Cl)nc(N)nc2n1	.	.	8%	0%[10 µM]	.	.
O=c1cc(CN2CCN(Cc3ccccc3)CC2)c2cc3c(cc2o1)CCC3	.	20%[9.22 µM]	.	6%[10 µM]	.	-57%
COC(=O)c1sc2nc(C)nc(SCC(=O)C(C)(C)C)c2c1C	-10%[46 µM]	?	-3%	-18%	.	-2%
CN(C)c1ccc(CNC(=O)CCS(=O)(=O)c2ccc3c(c2)oc(=O)n3C)cc1	-2%[46 µM]	.	.	.	.	.
CCOc1ccc2cc(C#N)c(SCC(=O)N3CCOCC3)nc2c1	-4%	0%	2.8µM*	2%[10 µM]	-20	-1%[46.1 µM]
Cc1cc(C)n2nc(SCN3C(=O)c4ccccc4C3=O)nc2n1	26%	-11%	13µM*	-36%	-1	-7%[46.1 µM]
CCCC(=O)Nc1nc(C)c(-c2csc(Nc3cc(OC)ccc3OC)n2)s1	?	?	24%[38.3 µM]	-59%	5	-17%[46.1 µM]
O=C(COc1nsnc1N1CCOCC1)N/N=C/c1ccccc1O	?	14µM*	-1%	.	.	2%
CC1CCC2(CC1)NC(=O)N(CC(=O)Nc1nc(-c3ccc(F)cc3)cs1)C2=O (stereo not given)	-15%	7%	14µM*	31%	1	18%[46.1 µM]
CN(C)c1ccc(C(=O)NN2C(=O)c3ccccc3C2=O)cc1	.	-17%	6%	-16%	.	20%
CCOC(=O)c1sc2nc(CC(=O)OC)nc(N3CCN(c4ccc(OC)cc4)CC3)c2c1C	?	-5%	62%[38.3 µM]	1%	1	32µM*
O=S(Cc1ccc(Br)cc1)Cc1nnc(SCc2c(Cl)cccc2Cl)n1-c1ccccc1 (stereo not given)	?	22µM*	38%[38.3 µM]	?	13	10µM*
CCN1/C(=C/C=C/C=C/c2sc3ccccc3[n+]2CC)Sc2ccccc21	?	4µM*	-3%	-99%	.	7.9µM*
O=S(=O)(c1ccccc1)N1CCN(c2nc3ccccc3s2)CC1	5%	6%	11µM*	17%	0	20%[46.1 µM]
C[C@@H]1Cc2c(O)c(O)cc(O)c2C(=O)O1	.	-34%[9.22 µM]	.	-34%[10 µM]	.	16%
S=C1Cc2ccccc2N1	.	-21%[9.22 µM]	.	1.3µM*	.	-48%
Cc1ccc2[nH]c(=O)c(C(c3nnnn3C3CCCC3)N3CCCc4ccccc43)cc2c1 (stereo not given)	-14%	35µM*	-6%	9%[10 µM]	2	4%[46.1 µM]
O=C(Cn1cc(C(F)(F)F)cc(Cl)c1=O)Nc1cc(Cl)cc(Cl)c1	9%[46 µM]	26%	0%	.	.	-17%
CN1CC(c2ccccc2)C2(SC(=S)N(Cc3ccco3)C2=O)C12C(=O)Nc1ccccc12 (stereo not given)	?	?	22%[38.3 µM]	-2%	7	10µM*
SMILES	LMNA splice mod	HttQ103 aggreg	IMPase Li inh	HTT ATP protect	IMPase cell inh	NPSR antag
CC1=CC(=O)C=C(C)C1=NOS(=O)(=O)c1ccccc1	2%	20%[9.22 µM]	57%[38.3 µM]	-111%	?	7.9µM*
CC(C)(C)CC(C)(C)c1ccc(OCCO)cc1	?	2%	1%	8%	.	.
COC(=O)C1=C(C)NC(C)=C(C(=O)OCCN(C)Cc2ccccc2)[C@@H]1c1cccc([N+](=O)[O-])c1	.	.	.	-17%[1.9 µM]	17	.
Cc1cccc(C)c1NC(=O)CN1CCCCCC1	.	11%	.	?	.	.
C=CCOC(=O)C(C(C)=O)C(NC(=O)OC)c1ccc(F)cc1 (stereo not given)	.	.	.	2%[10 µM]	.	.
C=C(CO)C1Cc2c(ccc3c2OC2COc4cc(OC)c(OC)cc4C2C3=O)O1 (stereo not given)	.	.	23%	-43%[1.9 µM]	14	.
NC(N)=N/N=C(\c1ccc(Cl)cc1)C1CC1	.	.	5%	14%[10 µM]	.	.
CN(C)c1ccc(-n2cccc2/C=C/[N+](=O)[O-])cc1	-16%[46 µM]	25µM*	13%	-87%	.	7.9µM*
O=C1C(Cl)=C(Nc2ccccc2)C(=O)c2ccccc21	?	13µM*	36%	-39%[10 µM]	.	?
CN(CCO)C1=NS(=O)(=O)c2cc([N+](=O)[O-])ccc21	.	6.3µM*	12%	-160%	.	30%
O=[N+]([O-])c1ccc(-c2nc3ccc([N+](=O)[O-])cc3[nH]2)cc1	13%	18µM*	10%[38.3 µM]	-94%	13	-1%[46.1 µM]
O=C(N/N=C/c1ccc(F)cc1)c1c(O)c2ccccc2[nH]c1=O	-12%	3.5µM*	.	-51%[10 µM]	-2	8%[46.1 µM]
c1ccc(CN2CCN(c3ncnc4c3[nH]c3ccccc34)CC2)cc1	-1%	?	33%[38.3 µM]	-69%	17	?
CO/N=C/c1ccc(N2CCN(C(=O)c3ccc(Cl)cc3Cl)CC2)c([N+](=O)[O-])c1	-21%	18µM*	12%[38.3 µM]	-69%	3	-27%[46.1 µM]
Nc1[nH]n2c(=O)cc(-c3ccccc3)nc2c1N=Nc1ccc(S(N)(=O)=O)cc1	3%[46 µM]	20%[9.22 µM]	27%	-8%[10 µM]	.	17%
CCCn1nc([N+](=O)[O-])c(C(C#N)c2nc3ccccc3s2)c(Cl)c1=O (stereo not given)	?	.	25%[38.3 µM]	13µM*	2	10µM*
COc1ccc(O[C@H]2C=C[C@@H](c3ccccc3)O[C@@H]2COC(=O)CC/C(C)=N/O[C@@H](C)CN2CCCCc3nc(C)c(C)cc32)cc1	-7%	32%	33%	.	.	16µM*
CC(=O)N1CCN(c2nc(-c3ccco3)c3c(c2C#N)CC(C)(C)SC3)CC1	6%	13µM*	-4%[38.3 µM]	-52%	16	-16%[46.1 µM]
CC(=O)N(Cc1ccc(F)cc1)C1=C(NCCc2ccccc2)C(=O)c2ccccc2C1=O	?	7.1µM*	13%[38.3 µM]	-157%	13	?
COC(=O)NC(CC(C)=O)c1ccc(Cl)cc1 (stereo not given)	.	.	.	-3%[10 µM]	.	.
CCOC(=O)c1c(C)[nH]c(C)c1S(=O)(=O)N(C)CC(=O)NCc1ccc(Cl)cc1	3%[46 µM]	.	.	.	.	.
O=C(Nc1ccc2c(c1)OCO2)c1cnn2c(C(F)(F)F)cc(-c3ccco3)nc12	-13%	9%	21%[38.3 µM]	-12%	11	-16%[46.1 µM]

Bioassay records: PubChem BioAssay, National Center for Advancing Translational Sciences (NCATS)
